PubChem BioAssay (NCI)
Where “and” joins values, the source holds several entries; their conditions need not be identical. Equal values may be shown once. The panel holds about 83,000 compounds, 20% with a hit somewhere; the sample as a whole holds those more often.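 Cell lines were cultured in 96-well plates, exposed to a single compound concentration, and assessed for percent growth 48 hours later.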 Unmarked numbers belong to inactive results. Calls of active or inactive are those of the source.

These compounds were tested on UACC-62 melanoma (assay: NCI-60 one-dose screen, 48 h (100 = growth as untreated, 0 = no growth, -100 = all killed)). Settings: 10 µM.
Description: Growth inhibition of the UACC-62 human tumor cell line is measured as a screen for anti-cancer activity. Cells are grown in 96 well plates and exposed to the test compound for 48 hours. Compounds are tested at a single concentration, which is 10^-5 M for most compounds. The reported endpoint is percent growth (GI% or GIPRCNT), where numbers from 0 - 100% represent growth inhibition, and numbers from -100% - 0 represent cell death. For example, a value of 40 represents 60% growth inhibition. A value of 0 means no net growth occurred over the course of the experiment. A value of -40 indicates 40% of cells at the beginning of the experiment died by the end of the experiment. A value of -100 means all cells are dead at the end of the experiment.
NCI-60 Human Tumor Cell Lines Screen was performed using the standard one-dose NCI protocol, which is described in more detail at https://dtp.cancer.gov/discovery_development/nci-60/default.htm.
Compounds with GIPRCNT values below 10 were considered active. Activity score was based on GIPRCNT using the following formula: […]
Score is 0 for GIPRCNT values of 100 or above, 50 for GIPRCNT values of 0, and 100 for GIPRCNT values of -100.

Compound | growth [%]
O=C(/C=C/c1cccc(Oc2ccc(Cl)cc2)c1)c1ccccc1 | 100

Same assay, conditions: 10 µM unless noted

Compound | growth
COc1ccc2nc3cc(Cl)ccc3c(NCCCNCCC(C)O)c2c1 (stereo not given) | -57% (active)
CCOC(=O)c1c(-c2ccc(C)cc2)c(C#N)c(=O)n(-c2cccc(C(F)(F)F)c2)c1N | 99%
COc1ccc(/C=C(\C#N)c2cc3ccccc3[nH]2)cc1 | 31.4%
CCNC(=O)Oc1ccc(/C(=C(/C)Cc2ccc(OC)cc2)c2ccc(OCCN(CC)CC)cc2)cc1 | -16.4% (active)
CCOc1ccccc1NC(=O)c1cc2ccccc2cc1O | 21.2%
CC1(Cc2ccccc2)CC2=C(C(=O)O1)C(c1ccccc1)NC(=O)N2 (stereo not given) | 91.5%
O=C(/C=C/c1cccs1)Nc1ncc(Cc2ccc(Cl)c(Cl)c2)s1 | 17.6%
CCCc1cc(C(N)=S)ccn1 | 108%
CN1CCN(Cc2ccc(NC(=O)c3cccc(C#Cc4c(N)ncc5ccc(F)cc45)c3)cc2C(F)(F)F)CC1 | -51.1% (active)
Cc1ccc(-c2nc(C#N)c(S(=O)(=O)N(C)C)o2)cc1 | 97.5%
COc1cc(Nc2nc3ccccc3cc2C(=O)Nc2ccc(F)c(F)c2)cc(OC)c1OC | 12.9%
CCN1C(=O)/C(=c2\sc3n(c2=O)C2C(NN=3)N(CC)C(=O)N2CC)c2ccccc21 (stereo not given) | 32.9%
Cc1n(Cc2ccc3ccccc3c2)c(Cl)c(Cl)[n+]1Cc1ccc2ccccc2c1 | -40.3% (active)
COc1ccc(C/C(C)=C(/c2ccc(OCCN3CCCCCC3)cc2)c2ccc(OC(=O)c3ccccc3)cc2)cc1 | 99.1%
CN1CCN(CCCN2c3ccccc3Sc3ccc(Cl)cc32)CC1 | 33.1%
Cc1nc2sc(C(=O)Nc3cccc4ncccc34)c(N)c2cc1C(C)O (stereo not given) | 42.9%
Cn1cc(-c2csc(-c3cn(CCOC(N)=O)c4ccccc34)n2)c2cccnc21 | 72.2%
CCNC(=S)n1nc(SC)c(C(=O)OCC)c1N | 81.6%
CC(Sc1ccccc1)C(=O)O (stereo not given) | 94.5%

Compound | growth
COc1cc(N=Nc2ccc(O)c3ncccc23)c2ncccc2c1 | 6.71% (active)
O=C(Nc1ccccc1C(=O)N/N=C(\c1ccccc1)c1ccccn1)c1ccccc1 | -10.4% (active)
COc1ccc2c(c1)oc1c(C)c3c(c(C)c12)C(=O)N(Nc1ccccc1)C3=O | 98.5%
O=C(CCl)N(O)c1ccc(/C=C/c2ccccc2)cc1 | 74.6% and 72.2%
COC(=O)c1nc(-c2ccc(C)cc2)oc1S(=O)(=O)c1ccc(Cl)cc1 | 90.4%
COc1ccc(-c2cc(-c3cccc(Cl)c3)c(C#N)c(=O)[nH]2)c(OC)c1 | 90.7%
COCCOc1cc2ncnc(N3CCN(S(=O)(=O)c4ccccc4Cl)CC3)c2cc1OCCOC | 61%
COc1ccc(Nc2nn3c(SCC(=O)c4ccc(C)cc4)nnc3s2)cc1 | 83.7%
C=C(CN1CC=CCC1)[C@@H]1CC[C@]2(COC(C)=O)CC[C@]3(C)[C@H](CC[C@@H]4[C@@]5(C)CC[C@H](O)C(C)(C)[C@@H]5CC[C@]43C)[C@@H]12 | 92.3%
CCOC(=O)n1cc(-c2nonc2-c2cn(C)c3ccc(OC)cc23)c2cc(F)ccc21 | 52.6%
CCOc1ccc(C(=O)Cc2ccccc2)cc1 | 98.2% and 106%
COc1ccc(-c2cc(-c3cccnc3)nc3sc4c(Cl)nnnc4c23)cc1OC | 81%
COc1ccc(/C(C)=C(\c2ccc(OCCN3CCOCC3)cc2)c2ccc(OC(=O)C3CCCCC3)cc2)cc1 | 110%
COc1ccc(C/C(C)=C(\c2ccc(O)cc2)c2ccc(OCCCN(C)C)cc2)cc1 | 108%
CCCCSc1ccc2nc(-c3ccc(OCCCN=C(N)N)cc3)cn2c1 | 52%
COCCn1cc(-c2nc(-c3cn(CCOC)c4ncccc34)cs2)c2ccccc21 | 87.1%
CCOC(=O)C(=CCC(C)C)C(=O)OCC | 93%
O=c1ccc2nc(-c3ccccn3)nn(-c3ccccc3)c-2c1 | 72.7%
O=C(N=Nc1c(O)[nH]c2ccccc12)Nc1ccc(Br)cc1 | 79.3%

Same assay, conditions: 100 µM

Compound | growth
O=C(/C=C/c1cccc(Oc2ccc(Cl)cc2)c1)c1ccccc1 | -71.9% (active)
